This is an account of results in PubChem BioAssay (NCI).

Compounds without any hit were thinned out: in the full panel of roughly 83,000, 20% have a hit.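 Single-concentration screen, 48 h exposure, 96-well plates. Endpoint: percent growth. Below 10 = active.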 Active and inactive are the calls of the source.

For the first assay, the system named is OVCAR-4 ovarian. The assay can be described thus: NCI-60 one-dose screen, 48 h (100 = growth as untreated, 0 = no growth, -100 = all killed). Particulars: 10 µM unless noted.
Regarding `Cc1cc(NCCCNc2ccnc3cc(Cl)ccc23)nc(N2CCN(C)CC2)n1`, the growth is 59.5% (inactive).
On the same count and under the same terms, for `CCCc1cc(=O)n2c(C(=O)Nc3ccccc3OC)c(C(=O)Nc3ccc(F)cc3)sc2n1` the value was 36.2% [30 µM] (inactive).
As for `N#Cc1cccc(/C=C(/C(=O)c2ccccc2)c2ccccc2)c1`, the growth is 50.9% (inactive).
For the molecule `CCC1(c2ccccc2)Oc2ccccc2-n2c(C#N)c3ccccc3c2C1=O` (centres undefined), the growth is 99.8% (inactive).
Same read-out and setting: for `C/C(=N/N=C(N)N)c1ccc(N)cc1` the value was 100% (inactive).
Consider `CC(C)c1nc(N(C)S(C)(=O)=O)nc(-c2ccc(F)cc2)c1/C=C/[C@@H](O)C[C@@H](O)CC(=O)O`, for which the growth is 100% (inactive).
The same measure, in the same setting: the same measure for `COc1ccc(/C=C(\C#N)c2ccccc2)cc1`: 85.9% (inactive); for `Fc1ccc([C@@H]2CCNC[C@H]2COc2ccc3c(c2)OCO3)cc1`: 90% (inactive).
On the same count and under the same terms, for `COc1cc(/C=C/C(=O)c2c(-c3ccc(F)cc3)nc3sc(C)nn23)cc(OC)c1OC` the value was 44.1% (inactive); for `CCC(C)CC(CC)NCCN1CCN(C(CC)CC(C)CC)C1=S` (centres undefined), 37.8% (inactive); for `COc1cccc(-c2nnc(N)o2)c1`, 97.9% (inactive).
As for `CCCCSc1cc(C)nc(N)n1`, the growth is 98.1% (inactive).
The same measure, in the same setting: for `Cc1ccsc1/C=C/C1=NCCCN1C` the value was 102% (inactive); for `Nc1c2ccccc2nc2ccccc12` (tested in a mixture with another compound), 19% (inactive).
Still for that read-out and setting: for `COc1cc(/C=C/C(=O)c2c(-c3ccc(Cl)cc3)nc3sc(C)nn23)cc(OC)c1OC` the value was 74.8% (inactive); for `CCCCc1nc(Cl)c(CO)n1Cc1ccc(-c2ccccc2-c2nn[nH]n2)cc1`, 109% (inactive); for `CN(CCOc1ccc(CC2SC(=O)NC2=O)cc1)c1ccccn1` (centres undefined), 110% (inactive).
Consider `N#Cc1c2ccccc2c2n1-c1ccccc1OC(c1ccccc1)C2=O` (centres undefined), for which the growth is 14.6% (inactive).
Same read-out and setting: the same measure for `Nc1nc(N)c([N+](=O)[O-])c(=O)[nH]1`: 114% (inactive); for `Cc1c(C(N)=O)sc2ncn(Cc3ccccc3)c(=O)c12`: 111% (inactive); for `CC(=O)O[C@H]1C(=O)[C@@]2(C)C([C@H](OC(=O)c3ccccc3)[C@]3(O)C[C@H](OC(=O)[C@H](O)[C@@H](NC(=O)c4ccccc4)c4ccccc4)C(C)=C1C3(C)C)[C@]1(OC(C)=O)CO[C@@H]1C[C@@H]2O` (some centres undefined): 46.5% (inactive).
For the molecule `CC1(C)OC(=O)C(=Cc2ccccc2Br)C(=O)O1`, the growth was 102% (inactive).
Same read-out and setting: for `COC1CC2CCC(C)C(O)(O2)C(=O)C(=O)N2CCCCC2C(=O)OC(C(C)CC2CCC(O)C(OC)C2)CC(=O)C(C)C=C(C)C(O)C(OC)C(=O)C(C)CC(C)/C=C/C=C/C=C1C` (centres undefined) the value was 34.5% (inactive).
The same measure, in the same setting: the same measure for `COc1cc([C@@H]2c3cc4c(cc3C(O[C@@H]3O[C@@H]5CO[C@@H](c6cccs6)OC5[C@H](O)[C@H]3O)C3COC(=O)[C@@H]32)OCO4)cc(OC)c1O` (some centres undefined): 13.8% (inactive); for `Cn1c(=O)c2nc(SCc3ccccc3)n(C)c2n(C)c1=O`: 118% (inactive); for `O=c1cc(-c2cccnc2)oc2c1ccc1ccccc12`: 89.3% (inactive).
For `C/C(=N\N1CC(=O)NC1=O)c1ccc([N+](=O)[O-])o1`, the growth was 105% (inactive).
On the same count and under the same terms, the same measure for `NC(N)=N/N=C(/c1ccccc1)c1ccc(Cl)cc1`: 95.2% (inactive).
Same read-out and setting: the same measure for `N#Cc1ccc(NC(=O)Nc2ccc(Oc3ccc(NC(=O)Nc4ccc(C#N)cc4)cc3)cc2)cc1`: 33.8% (inactive); for `Cc1c(NCc2nnc3n(Cc4ccccc4)c(=O)c4c5c(sc4n23)CCCC5)c(=O)n(-c2ccccc2)n1C`: 74.7% (inactive); for `O=C(Nc1ccc(OCc2nnc(-c3ccccc3)o2)c(F)c1)Nc1ccc(Cl)c(C(F)(F)F)c1`: 26.8% (inactive).
Same read-out and setting: the same measure for `Cc1cc(N2CCOCC2)nc(N2CCOCC2)n1`: 93.9% (inactive).
Consider `COc1cc2c(C#N)n3c(c2cc1OC)C(=O)C(c1ccccc1)Oc1ccccc1-3` (centres undefined), for which the growth was 16% (inactive).
As to `O=[N+]([O-])c1ccc(N/N=C\c2ccccc2[N+](=O)[O-])nc1`, the growth is 120% (inactive).
As to `CO[C@H]1CC(O[C@@H]2/C(C)=C/C[C@@H]3C[C@@H](C[C@]4(CC[C@H](C)[C@@H](C5CCCCC5)O4)O3)OC(=O)[C@@H]3C=C(C)/C(=N/O)[C@H]4OC/C(=C\C=C\[C@@H]2C)[C@]43O)O[C@@H](C)C1O` (some centres undefined), the growth is -88.5% (active).
Take `COc1ccc(OC)c(NC(=O)c2cc3oc4ccccc4c3cc2O)c1`: the growth is 91.4% (inactive).
On the same count and under the same terms, the same measure for `C=C1CC[C@@H]2[C@](C)(COC(C)=O)[C@H](OC(C)=O)CC[C@@]2(C)[C@@H]1CC(Nc1ccc(S(=O)(=O)Nc2cc(C)on2)cc1)C1=CCOC1=O` (some centres undefined): 68.2% (inactive).

In a further assay the test system is SK-OV-3 ovarian. Described as above. Particulars: 10 µM unless noted.
For the molecule `Cc1cc(NCCCNc2ccnc3cc(Cl)ccc23)nc(N2CCN(C)CC2)n1`, the growth is 106% (inactive).
On the same count and under the same terms, for `CCCc1cc(=O)n2c(C(=O)Nc3ccccc3OC)c(C(=O)Nc3ccc(F)cc3)sc2n1` the value was 29.9% [30 µM] (inactive); for `N#Cc1cccc(/C=C(/C(=O)c2ccccc2)c2ccccc2)c1`, 110% (inactive).
The same measure, in the same setting: the same measure for `CCC1(c2ccccc2)Oc2ccccc2-n2c(C#N)c3ccccc3c2C1=O` (centres undefined): 91.4% (inactive); for `C/C(=N/N=C(N)N)c1ccc(N)cc1`: 105% (inactive); for `CC(C)c1nc(N(C)S(C)(=O)=O)nc(-c2ccc(F)cc2)c1/C=C/[C@@H](O)C[C@@H](O)CC(=O)O`: 104% (inactive).
Same read-out and setting: for `COc1ccc(/C=C(\C#N)c2ccccc2)cc1` the value was 114% (inactive); for `Fc1ccc([C@@H]2CCNC[C@H]2COc2ccc3c(c2)OCO3)cc1`, 90.8% (inactive); for `COc1cc(/C=C/C(=O)c2c(-c3ccc(F)cc3)nc3sc(C)nn23)cc(OC)c1OC`, 15.5% (inactive).
Consider `CCC(C)CC(CC)NCCN1CCN(C(CC)CC(C)CC)C1=S` (centres undefined), for which the growth is 56.2% (inactive).
Same read-out and setting: the same measure for `COc1cccc(-c2nnc(N)o2)c1`: 115% (inactive).
Still for that read-out and setting: the same measure for `CCCCSc1cc(C)nc(N)n1`: 97.8% (inactive).
Take `Cc1ccsc1/C=C/C1=NCCCN1C`: the growth was 103% (inactive).
Take `Nc1c2ccccc2nc2ccccc12` (tested in a mixture with another compound): the growth was 32.6% (inactive).
Still for that read-out and setting: the same measure for `COc1cc(/C=C/C(=O)c2c(-c3ccc(Cl)cc3)nc3sc(C)nn23)cc(OC)c1OC`: 110% (inactive); for `CCCCc1nc(Cl)c(CO)n1Cc1ccc(-c2ccccc2-c2nn[nH]n2)cc1`: 106% (inactive).
Same read-out and setting: the same measure for `CN(CCOc1ccc(CC2SC(=O)NC2=O)cc1)c1ccccn1` (centres undefined): 106% (inactive); for `N#Cc1c2ccccc2c2n1-c1ccccc1OC(c1ccccc1)C2=O` (centres undefined): 65.4% (inactive); for `Nc1nc(N)c([N+](=O)[O-])c(=O)[nH]1`: 100% (inactive).
In the case of `Cc1c(C(N)=O)sc2ncn(Cc3ccccc3)c(=O)c12`, the growth is 106% (inactive).
On the same count and under the same terms, the same measure for `CC(=O)O[C@H]1C(=O)[C@@]2(C)C([C@H](OC(=O)c3ccccc3)[C@]3(O)C[C@H](OC(=O)[C@H](O)[C@@H](NC(=O)c4ccccc4)c4ccccc4)C(C)=C1C3(C)C)[C@]1(OC(C)=O)CO[C@@H]1C[C@@H]2O` (some centres undefined): 18.1% (inactive); for `CC1(C)OC(=O)C(=Cc2ccccc2Br)C(=O)O1`: 111% (inactive); for `COC1CC2CCC(C)C(O)(O2)C(=O)C(=O)N2CCCCC2C(=O)OC(C(C)CC2CCC(O)C(OC)C2)CC(=O)C(C)C=C(C)C(O)C(OC)C(=O)C(C)CC(C)/C=C/C=C/C=C1C` (centres undefined): 52.9% (inactive).
On to `COc1cc([C@@H]2c3cc4c(cc3C(O[C@@H]3O[C@@H]5CO[C@@H](c6cccs6)OC5[C@H](O)[C@H]3O)C3COC(=O)[C@@H]32)OCO4)cc(OC)c1O` (some centres undefined), for which the growth was -13.6% (active).
On the same count and under the same terms, for `Cn1c(=O)c2nc(SCc3ccccc3)n(C)c2n(C)c1=O` the value was 99.2% (inactive); for `O=c1cc(-c2cccnc2)oc2c1ccc1ccccc12`, 106% (inactive); for `C/C(=N\N1CC(=O)NC1=O)c1ccc([N+](=O)[O-])o1`, 109% (inactive).
On to `NC(N)=N/N=C(/c1ccccc1)c1ccc(Cl)cc1`, for which the growth is 81.2% (inactive).
The same measure, in the same setting: the same measure for `N#Cc1ccc(NC(=O)Nc2ccc(Oc3ccc(NC(=O)Nc4ccc(C#N)cc4)cc3)cc2)cc1`: 58.7% (inactive); for `Cc1c(NCc2nnc3n(Cc4ccccc4)c(=O)c4c5c(sc4n23)CCCC5)c(=O)n(-c2ccccc2)n1C`: 120% (inactive).
In the case of `O=C(Nc1ccc(OCc2nnc(-c3ccccc3)o2)c(F)c1)Nc1ccc(Cl)c(C(F)(F)F)c1`, the growth is 52.4% (inactive).
In the case of `Cc1cc(N2CCOCC2)nc(N2CCOCC2)n1`, the growth was 99.2% (inactive).
Still for that read-out and setting: the same measure for `COc1cc2c(C#N)n3c(c2cc1OC)C(=O)C(c1ccccc1)Oc1ccccc1-3` (centres undefined): 97.6% (inactive); for `O=[N+]([O-])c1ccc(N/N=C\c2ccccc2[N+](=O)[O-])nc1`: 121% (inactive); for `CO[C@H]1CC(O[C@@H]2/C(C)=C/C[C@@H]3C[C@@H](C[C@]4(CC[C@H](C)[C@@H](C5CCCCC5)O4)O3)OC(=O)[C@@H]3C=C(C)/C(=N/O)[C@H]4OC/C(=C\C=C\[C@@H]2C)[C@]43O)O[C@@H](C)C1O` (some centres undefined): -98.4% (active).
Regarding `COc1ccc(OC)c(NC(=O)c2cc3oc4ccccc4c3cc2O)c1`, the growth was 81.1% (inactive).
On the same count and under the same terms, for `C=C1CC[C@@H]2[C@](C)(COC(C)=O)[C@H](OC(C)=O)CC[C@@]2(C)[C@@H]1CC(Nc1ccc(S(=O)(=O)Nc2cc(C)on2)cc1)C1=CCOC1=O` (some centres undefined) the value was 109% (inactive).
